KDM5B inh – blocks human KDM5B histone demethylase activity | Q9UGL1 | KDM5B demethylase, FDH-coupled NADH fluorescence (FDH is formaldehyde dehydrogenase) | Potency, µM (titrated, usually from 57.7 µM), usual class: inhibitors | 2.6% of 220,000 active; active means well fitted inhibition curve with a large enough effect; further: nearly all actives have a fitted effect of over 70% in size
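Compound dilutions met 200 nM (final) KDM5BΔAP for 10 min at room temperature before substrate addition. The substrate mix held 12.5 µM H3K4me3 with cofactors 25 µM α-ketoglutarate and 50 µM Fe²⁺. NADH signal gain over 30 min defined activity.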
A number is an active result; 0 = inactive. This is one part of a sample in which hits are shown more often than they occur.

SMILES	KDM5B inh
Cc1cc(OCC(=O)N2CCN(Cc3nc(N)c4ccccc4n3)CC2)ccc1C(C)C	0
CCN1C(=O)C(O)(C(F)(F)F)c2cc(C(O)(C(=O)OC)C(F)(F)F)ccc21 (stereo unspecified)	0
COc1ccc2c(C)c(C(=O)N3CCC(C#N)(c4ccccc4)CC3)oc2c1	20µM
CCCS(=O)(=O)Nc1ccc(=O)n2c1[C@@H]1C[C@@H](CN(C(=O)c3ccc(OC)cc3)C1)C2	0
CC(C)CNC(=O)CN1CCN(C(=O)Cc2c[nH]c3ccccc23)CC1	0
COc1cccc(-c2cnc3[nH]cc(CC(=O)N4CCN(C)CC4)c3c2)c1	35.5µM
O=C(NC[C@H]1C[C@@H]2CCN1C[C@@H]2CN1CCC(Cc2ccccc2)CC1)c1ccc(C(F)(F)F)cc1	0
COc1cc2c(cc1OCC1CCCC1)N(C(=O)C1CCC(C)CC1)CC21CCN(CC(=O)O)CC1 (stereo unspecified)	0
Clc1ccc(COc2cccc(CNC3CN4CCC3CC4)c2)c(Cl)c1 (stereo unspecified)	0
N#Cc1ccc(CN2CCC(c3c[nH]c4ccccc34)CC2)cc1	0
O=C(c1ccc(F)cc1)N1C[C@@H]2C[C@H](C1)c1c(-c3ccc(Cl)cc3)ccc(=O)n1C2	0
Cc1[nH]nc2c1C(c1ccc(-c3ccccc3F)o1)SCC(=O)N2 (stereo unspecified)	0
COc1ccc(-c2ccc(=O)n3c2[C@@H]2C[C@@H](CN(C(=O)CSC)C2)C3)cc1	0
C#C[C@H]1CN2CC[C@H]1C[C@@H]2CNCc1cccc(Cl)c1	0
O=C(O)c1cc(I)cc(I)c1I	0
Cc1ccccc1-c1ccc2n(c1=O)C[C@H]1C[C@@H]2CN(C(=O)c2cncnc2)C1	0
N#CC1(c2ccccc2)CCN(C(=O)C2CCN(C(=O)C3CC3)CC2)CC1	0
O=c1ccc(-c2cncnc2)c2n1C[C@H]1C[C@@H]2CN(S(=O)(=O)c2ccccc2)C1	0
COC(=O)C12CCC(CC1c1ccccc1)OC2=O (stereo unspecified)	0
Clc1ccc(-c2ccc(CNC3CN4CCC3CC4)o2)c(Cl)c1 (stereo unspecified)	0
CCN1CCN(C(=O)Cc2c[nH]c3ccccc23)CC1	0
O=C(c1cncnc1)N1C[C@@H]2C[C@H](C1)c1c(-c3ccc4ccccc4c3)ccc(=O)n1C2	0
CCCNC(=O)OC[C@H]1C[C@@H]2CCN1C[C@@H]2c1cc(-c2ccc(OC)cc2)nn1C	0
O=C(Cc1c[nH]c2ccccc12)N1CCN(CC(=O)N2CCCC2)CC1	0
CN1CCN(C(=O)Cc2c[nH]c3ncc(-c4cccc(OC(F)(F)F)c4)cc23)CC1	35.5µM
SMILES	KDM5B inh
O=C(C1CCCCC1)N1C[C@@H]2C[C@H](C1)c1c(-c3cccs3)ccc(=O)n1C2	0
O=C1NC2(CN(Cc3ccccn3)C2)Oc2ccccc21	0
CN1CC2(c3ccccc3)CN(C)CC(c3ccccc3)(C1)C2=O	0
Cc1nc(-c2ccccc2)cc([C@H]2CN3CC[C@H]2C[C@@H]3CNC(=O)N2CCOCC2)n1	0
CN1CCN(C(=O)Cc2c[nH]c3ncc(-c4ccccc4Oc4ccccc4)cc23)CC1	39.8µM
O=C(Nc1ccc2n(c1=O)C[C@H]1C[C@@H]2CN(C(=O)c2ccccn2)C1)c1cccs1	0
O=C(c1ccc(F)cc1)N1C[C@@H]2C[C@H](C1)c1c(/C=C/c3ccc(Cl)cc3)ccc(=O)n1C2	32µM
CC(=O)N1C[C@@H]2C[C@H](C1)c1ccc(NC(=O)Nc3ccccc3)c(=O)n1C2	28µM
O=C(O)CSCC(=O)N1C[C@@H]2C[C@H](C1)c1c(-c3ccccc3F)ccc(=O)n1C2	0
Cc1ccc2c(n1)N(C)[C@H](CO)CCN(CCC(C)C)C2	31.6µM
CN(C)CC(=O)N1C[C@@H]2C[C@H](C1)c1c(-c3cccc(C#N)c3)ccc(=O)n1C2	0
O=C(c1ccncc1)N1C[C@@H]2C[C@H](C1)c1ccc(-c3cccc(C(F)(F)F)c3)c(=O)n1C2	28µM
O=C(c1ccc(F)cc1)N1C[C@@H]2C[C@H](C1)c1c(C3CCCCC3)ccc(=O)n1C2	0
CN1CC[C@H]2CN(c3cc(NCCO)ncn3)C[C@@]2(C(=O)O)C1	0
CC(C)NC(=O)NC[C@H]1C[C@@H]2CCN1C[C@@H]2CN1CCCCC1	0
CCCS(=O)(=O)Nc1ccc2n(c1=O)C[C@H]1C[C@@H]2CN(C(=O)Nc2ccc(OC)cc2)C1	0
COc1cc2c(cc1-c1cccnc1OC)NC(=O)C21CCN(C(C)=O)CC1	0
NC(Cc1ccc(F)cc1)c1ccccc1 (stereo unspecified)	0
O=C(C1CCCCC1)N1C[C@@H]2C[C@H](C1)c1c(-c3cncnc3)ccc(=O)n1C2	0
CC[C@H]1CN2CC[C@H]1C[C@@H]2CNCc1cccs1	0
Cc1nc(-c2cccs2)cc([C@H]2CN3CC[C@H]2C[C@@H]3CNC(=O)c2ccc3c(c2)OCO3)n1	0
CN(C)Cc1ccccc1-c1ccc2n(c1=O)C[C@H]1C[C@@H]2CN(C(=O)c2ccco2)C1	32µM
Cc1nc(-c2ccco2)cc([C@H]2CN3CC[C@H]2C[C@@H]3CNC(=O)Cc2cccs2)n1	18µM
Cc1nc(-c2ccc(F)cc2)cc([C@H]2CN3CC[C@H]2C[C@@H]3CNC(=O)C2CC2)n1	0
O=c1ccc(-c2ccc(Cl)cc2)c2n1C[C@H]1C[C@@H]2CN(S(=O)(=O)c2ccccc2)C1	0
Cc1ccc(S(=O)(=O)NC[C@H]2C[C@@H]3CCN2C[C@@H]3CN2CCc3ccccc32)cc1	0
O=C(c1ccc(F)cc1)N1C[C@@H]2C[C@H](C1)c1ccc(C3CCCCC3)c(=O)n1C2	32µM

Bioassay records from PubChem.
